About 83,000 compounds went through this panel and 20% of them were active in at least one assay; those are over-represented in the sample as a whole.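 Growth was measured after 48 h exposure to one concentration of compound in 96-well plates. Values under 10 count as active.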 A number with no mark means an inactive call. Active and inactive are the calls of the source.
System: NCI-H522 lung
Assay: NCI-60 one-dose screen, 48 h (100 = growth as untreated, 0 = no growth, -100 = all killed)
Settings: 10 µM
Method: Growth inhibition of the NCI-H522 human Non-Small Cell Lung tumor cell line is measured as a screen for anti-cancer activity. Cells are grown in 96 well plates and exposed to the test compound for 48 hours. Compounds are tested at a single concentration, which is 10^-5 M for most compounds. The reported endpoint is percent growth (GI% or GIPRCNT), where numbers from 0 - 100% represent growth inhibition, and numbers from -100% - 0 represent cell death. For example, a value of 40 represents 60% growth inhibition. A value of 0 means no net growth occurred over the course of the experiment. A value of -40 indicates 40% of cells at the beginning of the experiment died by the end of the experiment. A value of -100 means all cells are dead at the end of the experiment.
NCI-60 Human Tumor Cell Lines Screen was performed using the standard one-dose NCI protocol, which is described in more detail at https://dtp.cancer.gov/discovery_development/nci-60/default.htm.
Compounds with GIPRCNT values below 10 were considered active. Activity score was based on GIPRCNT using the following formula: […]
Score is 0 for GIPRCNT values of 100 or above, 50 for GIPRCNT values of 0, and 100 for GIPRCNT values of -100.

SMILES	growth
CCCCCCCCCCCCCCCCCCCC(=O)NCCc1c[nH]c2ccc(OC(=O)NOCCOCCOCCOCCOCCOCCOCCOCCOCCOCCOCCOCCOCCOCCOCCOCCOCCOCCOCCOCCOCCOCCOC)cc12	-83.4% (active)
O=C(/C=C/Nc1ccc(F)cc1F)c1ccc2c(c1)Nc1ccccc1S2	75%
CN(CCF)c1ccc(/C=C/C(=O)c2ccc(N)cc2O)cc1	67.5%
N#Cc1ccc(-c2nn(-c3ccc(C(=O)O)cc3)cc2CNc2ccc(Cl)cc2)cc1	81.3%
CC(C)C1=C[C@@]23CC[C@@H]4[C@](C)(CCC[C@]4(C)C(=O)NCc4ccccc4)[C@H]2C[C@@H]1[C@H]1C(=O)CCC(=O)[C@H]13	-12.5% (active)
COc1cc2c(cc1OC)CN(CCCCOc1cc(O)c3c(=O)cc(-c4ccccc4)oc3c1)CC2	58.4%
CCOC(=O)C1=C(N)N(c2ccccc2)C2=C(C(=O)CC(C)(C)C2)C1c1ccccc1OC (stereo not given)	95.3%
COc1ccc(-c2nc(Nc3ccccc3S(N)(=O)=O)c3ccccc3n2)cc1	59.7%
COc1ccc(-c2cc(C(=O)N=Nc3c(O)[nH]c4ccccc34)c3ccccc3n2)cc1	24.3%
CN1CCN(c2ccc(Nc3nc(NCCCNC(=O)c4ccc(F)cc4)c4sccc4n3)cc2)CC1	87.5%
C/C(=N\NC(N)=S)c1ccc(Nc2nc(SC(C)C)nc(-c3ccccc3)c2C#N)cc1	78%
O=C1NC(=NC2CCCCCC2)N/C1=C\c1ccc2ncoc2c1	12.6%
O=c1[nH]n(C(=S)N/N=C/c2ccc(F)cc2)c(=O)c2ccccc12	70%
Cn1c(O)c(N=Nc2nc(-c3cc4ccccc4oc3=O)cs2)c2cc(Br)ccc21	57.9%
CC(=O)c1ccc(Nc2nc(SCCC(C)C)nc(-c3ccc(F)cc3)c2C#N)cc1	72.8%
O=C(NO)c1ccc(Cn2ccc3c(Nc4ccccc4)ncnc32)cc1	-40.4% (active)
CN1CCN(Cc2ccc(C(=O)Nc3cccc(Nc4ccc5cc(O)ccc5n4)c3)cc2C(F)(F)F)CC1	-68.8% (active)
Cc1cc(C(F)(F)F)ccc1C(=O)Nc1sc2c(c1C#N)CCC(=O)C2	-62.9% (active)
COc1ccc(C2NC(=S)NC(C)=C2C(=O)OC(C)C)cc1OC (stereo not given)	102%
COc1cccc(COc2ccc(/C=C3\Oc4cc(O)ccc4C3=O)cc2)c1	35.9%

SMILES	growth
COc1ccc(CN2[C@H](C(=O)NCc3ccc(C(=O)NO)cc3)Cc3c([nH]c4ccccc34)[C@H]2C2CC2)cc1	22.2%
O=C(Nc1cccc(C(F)(F)F)c1)c1cncc(C#Cc2cnc3ccc(N4CCOCC4)nn23)c1	-34.1% (active)
C=C1CCC2C3(C)COC(c4cccc(F)c4)OC3CCC2(C)C1CC(O)C1=CCOC1=O (stereo not given)	23.9%
Cc1noc2c(Cc3ccccc3)nn(CC(=O)N/N=C/c3ccc(Cl)cc3)c(=O)c12	83.9%
O=c1[nH][nH]c(Nc2ccccc2)c1N=Nc1ccc(F)cc1	75.1%
Nc1nc(Nc2ccccc2)nn1Cc1c(Cl)cccc1Cl	21.1%
COc1ccc(N(C)c2cc(C#N)nc3ccccc23)cc1/C=C/C(=O)NO	-75.4% (active)
COc1ccc(C(C)=C(c2ccc(OCCCN(C)C)cc2)c2ccc(OCCCN(C)C)cc2)cc1	-92.7% (active)
Cc1ccc(-c2cc(C(=O)N=Nc3c(O)[nH]c4ccccc34)c3ccccc3n2)cc1	56.6%
CCCCOc1ccc(Nc2nc3ccccc3nc2Nc2ccc(OCCCC)cc2)cc1	88.5%
Clc1ccc(/C=N/Nc2ncnc3sc4c(c23)CCN(Cc2ccccc2)C4)cc1	1.08% (active)
CNC(=O)c1cc(-c2ccc(NC(=O)Nc3ccc(C)cc3)cc2)nc2cccnc12	87.5%
O=C(N/C(=C1/OCCN1Cc1ccccc1)[P+](c1ccccc1)(c1ccccc1)c1ccccc1)c1ccccc1	-6.25% (active)
COc1ccc2[nH]cc(/C=N/Nc3cccc(Cl)n3)c2c1	27.1%
O=C(c1ccc(Cl)cc1)C1[C@H](c2ccc(Br)cc2)[C@@H](c2ccccc2)NC12C(=O)Nc1ccc(Br)cc12 (stereo not given in full)	-82% (active)
O=C1CCC(N2Cc3cc(CC(=O)Nc4ccc(N5CCCCC5)cc4)ccc3C2=O)C(=O)N1 (stereo not given)	65.3%
NS(=O)(=O)c1ccc(N=Nc2c(O)n(CC(=O)Nc3ccccc3Br)c3ccccc23)cc1	32.6%
CCOP(=O)(OCC)O[C@H]1CC[C@]2(C)[C@H]3CC[C@@H]4[C@@H]([C@](C)(O)CCC=C(C)C)CC[C@@]4(C)[C@]3(C)CC[C@H]2C1(C)C	1.32% (active)
COc1ccc(C(=O)CSc2nnc(-c3c[nH]c4ccccc34)n2-c2ccccc2)cc1	45.7%
C=C[C@@]12CN3CC[C@]1(O)[C@@](C(=O)OC)(CO2)c1[nH]c2ccccc2c1C3	22.3%

From PubChem BioAssay (NCI)
